Among the data in PubChem BioAssay (NCI) are growth values, retold here.

The panel holds about 83,000 compounds, 20% with a hit somewhere; the sample as a whole holds those more often.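 Method: cells in 96-well plates; compound added at one concentration; 48 h incubation; percent growth measured; values under 10 scored active.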 A number with no mark means an inactive call. Activity calls are given as the source filed them.

Some test systems named below: HCT-15 colon; HT29 colon; SNB-19 CNS; U251 CNS; PC-3 prostate; SK-MEL-5 melanoma; UACC-62 melanoma; SK-MEL-28 melanoma; SNB-75 CNS; LOX IMVI melanoma.
Common to all, as to assay: NCI-60 one-dose screen, 48 h (100 = growth as untreated, 0 = no growth, -100 = all killed)
What all share (conditions): 10 µM unless noted

For the compound `CCOc1ccc2nc(NC(=O)Nc3ccccc3C)sc2c1`, the growth was 27% in the test on HCT-15 colon; 14.9% in the test with HT29 colon; 53.8% in the test on SNB-19 CNS; 48.2% in the test with U251 CNS; 57.6% in the test with PC-3 prostate; 59.6% with SK-MEL-5 melanoma. The growth in the test with UACC-62 melanoma was 47.2%; with SK-MEL-28 melanoma, 54.1%.
For the compound `O=C(Nc1cc(Cl)cc(Cl)c1)Nc1nc2ccc([N+](=O)[O-])cc2s1`, the growth in the test on HCT-15 colon was 2.76% (active); with HT29 colon, 5.08% (active); in the test on SNB-19 CNS, 21.3%; in the test with U251 CNS, 6.61% (active); in the test with PC-3 prostate, 7.99% (active); in the test with SK-MEL-5 melanoma it was -76.5% (active). For the same compound, the results for the growth with UACC-62 melanoma and in the test on SK-MEL-28 melanoma were -34.1% (active) and -2.55% (active), respectively.
Take `C=CCn1c(SCC(=O)Nc2cccc(C(=O)/C=C/c3ccccc3)c2)nc2ccccc2c1=O`: the growth with HT29 colon is 14.7%; in the test on SNB-75 CNS, 82.1%; in the test on SNB-19 CNS, 77.1%; in the test with U251 CNS, 46.7%; in the test on PC-3 prostate it was 77.4%; in the test on SK-MEL-5 melanoma, 98.6%. Moreover, the growth in the test with UACC-62 melanoma was 86.3%; with LOX IMVI melanoma, 24.4%; in the test on SK-MEL-28 melanoma, 95.4%.
Turning to `O=C1c2cc(Br)ccc2-n2c1nc1cc(Br)ccc1c2=O`, the growth in the test with HT29 colon was 74.3%; in the test with SNB-75 CNS, 68.3%; with SNB-19 CNS it was 84.6%; in the test with U251 CNS, 91.9%; in the test with PC-3 prostate, 60.9%; with SK-MEL-5 melanoma, 60.6%. Moreover, the growth in the test on UACC-62 melanoma was 85.7%; in the test with LOX IMVI melanoma, 63.9%; in the test with SK-MEL-28 melanoma, 88.9%.
Turning to `COc1cc(/C=C/C(=O)c2ccc(NC(=O)COc3cccc4cccnc34)cc2)cc(OC)c1OC`, the growth with HT29 colon is 81.2%; in the test on SNB-75 CNS it was 82.4%; in the test with SNB-19 CNS, 73.7%; with U251 CNS it was 83.8%; in the test with PC-3 prostate, 84.6%; in the test with SK-MEL-5 melanoma, 73.2%. For the same compound, the growth in the test on UACC-62 melanoma is 70.1%; in the test on LOX IMVI melanoma, 42.5%; in the test with SK-MEL-28 melanoma it was 95.2%.
Consider `COc1ccccc1/C=C/C=N/NC1=NC2C(S1)N(C)C(=O)N2c1ccccc1` (centres undefined), for which the growth is 15.9% in the test with HT29 colon; 18.3% with SNB-75 CNS; 22.7% with SNB-19 CNS; 23.5% with U251 CNS; 26.9% in the test with PC-3 prostate; -12.6% (active) in the test with SK-MEL-5 melanoma. In addition, the growth in the test with UACC-62 melanoma is 33%; with LOX IMVI melanoma it was -0.484% (active); in the test on SK-MEL-28 melanoma it was 60.3%.
Consider `COc1cc(CNC(=O)Cc2ccccc2[N+](=O)[O-])ccc1OCC(=O)NO`, for which the growth with HT29 colon was 110%; in the test with SNB-75 CNS it was 95.6%; in the test on SNB-19 CNS, 98.7%; in the test with U251 CNS it was 106%; in the test on PC-3 prostate it was 95.9%; in the test with SK-MEL-5 melanoma it was 103%. The growth in the test with UACC-62 melanoma is 92.7%; in the test with LOX IMVI melanoma, 100%; in the test with SK-MEL-28 melanoma, 109%.
In the case of `C=CCn1c(SCC(=O)Nc2cccc(C(=O)/C=C/c3ccccc3Cl)c2)nc2ccccc2c1=O`, the growth with HT29 colon is 75%; in the test with SNB-75 CNS, 70.9%; in the test with SNB-19 CNS it was 78.5%; with U251 CNS, 81.8%; in the test with PC-3 prostate it was 82.8%; in the test on SK-MEL-5 melanoma, 98.8%. For the same compound, the growth in the test with UACC-62 melanoma was 83.4%; in the test on LOX IMVI melanoma, 79.5%; in the test on SK-MEL-28 melanoma, 92.3%.
With `CCOC(=O)c1c(NC(=O)c2cccc(C(F)(F)F)c2)sc2c(CN3CCN(C)CC3)c(O)ccc12`, the growth with HT29 colon was -31.6% (active); in the test on SNB-19 CNS, -53.9% (active); in the test on U251 CNS, -79.1% (active); with PC-3 prostate, -33.9% (active); with SK-MEL-5 melanoma it was 52.7%; in the test on UACC-62 melanoma it was -67.5% (active). The growth was -94.7% (active) in the test with LOX IMVI melanoma and -60.5% (active) in the test with SK-MEL-28 melanoma.
With `CCOC(=O)c1c(Nc2ccccc2)nn2c(-c3ccc(Br)cc3)ccnc12`, the growth with HT29 colon was 76.7%; with SNB-75 CNS, 65.2%; in the test on SNB-19 CNS it was 56.8%; with U251 CNS, 66.3%; in the test with PC-3 prostate, 80.9%; in the test on SK-MEL-5 melanoma, 81.2%. Moreover, the growth in the test on UACC-62 melanoma is 79.3%; in the test with LOX IMVI melanoma, 56.4%; in the test on SK-MEL-28 melanoma, 78.3%.
Turning to `Nc1nc(-c2cccc([N+](=O)[O-])c2)c(N=Nc2ccccc2[N+](=O)[O-])s1`, the growth with HT29 colon is 80.2%; in the test on SNB-75 CNS, -14.7% (active); in the test on SNB-19 CNS, 12.4%; in the test on U251 CNS, -79.5% (active); in the test with PC-3 prostate, 46.4%; with SK-MEL-5 melanoma, 47%. For the same compound, the growth in the test on UACC-62 melanoma is 66.1%; with LOX IMVI melanoma, 6.53% (active); in the test on SK-MEL-28 melanoma, 88.4%.
For the compound `Oc1ccc(-c2nnc(SCc3ccc(O)c4ncccc34)o2)cc1`, the growth is 24% with HT29 colon; 12.8% with SNB-19 CNS; 13.2% with U251 CNS; 9.97% (active) in the test with PC-3 prostate; -17.1% (active) in the test with SK-MEL-5 melanoma; -12.7% (active) in the test on UACC-62 melanoma. Further, the results for the growth in the test on LOX IMVI melanoma and with SK-MEL-28 melanoma were 7.94% (active) and 22.7%, respectively.
